This is a sample that favours compounds with a hit; in the whole collection about 3.4% have one here.
MITF inh: inhibitors of human MITF | AlphaScreen MITF homodimerization, bead proximity signal | O75030 | inhibition, % at 2.6 µM | 650,000 compounds, 0.91% hits; in the data active = inhibition above about 50%;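 note: 0% = vehicle wells with protein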
Target sequence (O75030 whole entry, looked up): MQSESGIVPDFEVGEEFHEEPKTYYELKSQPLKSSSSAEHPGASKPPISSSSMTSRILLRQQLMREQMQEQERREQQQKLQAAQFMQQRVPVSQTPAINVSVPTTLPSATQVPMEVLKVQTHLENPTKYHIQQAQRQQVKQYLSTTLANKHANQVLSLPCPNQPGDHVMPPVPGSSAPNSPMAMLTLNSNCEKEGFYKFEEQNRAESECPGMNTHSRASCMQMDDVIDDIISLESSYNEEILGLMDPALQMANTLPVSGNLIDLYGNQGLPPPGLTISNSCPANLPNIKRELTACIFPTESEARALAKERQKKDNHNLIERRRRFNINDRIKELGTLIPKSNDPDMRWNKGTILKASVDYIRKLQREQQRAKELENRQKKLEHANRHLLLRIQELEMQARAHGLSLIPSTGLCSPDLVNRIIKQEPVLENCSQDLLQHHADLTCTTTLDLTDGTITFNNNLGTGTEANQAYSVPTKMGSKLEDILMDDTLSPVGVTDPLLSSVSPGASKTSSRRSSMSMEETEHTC
GPR151 activ: human GPR151 activation. PathHunter beta-arrestin GPR151 cells, luminescence. 650,000 compounds, 1% hits. AID 1508602. activation, % at 11.2 µM; in the data active = activation above about 4.9%;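 note: 0% = median of compound wells and 100% = cells with positive control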
TEAD-YAP inh: TEAD-YAP interaction inhibition. inhibition, % at 9.12 µM. 640,000 compounds, 1.4% hits. AID 1259422. HEK-TIYL cells, TEAD-Gal4/YAP UAS-luciferase luminescence; in the data active = inhibition above about 32%;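 note: 0% = median of test compound wells and 100% = reference inhibitor wells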
FBW7 activator: human FBW7 E3 ligase activation, primary screen | Q969H0 | AID 1259310 | 650,000 compounds, 0.13% hits | normalized activity (activation), % at 26.1 µM | AlphaScreen FBW7–phospho-cyclin E peptide binding, activator screen; in the data active = normalized activity above about 1.9%;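 note: purified mutant Fbw7 with reduced substrate affinity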
MITF confirm: human MITF inhibition, confirmation. 4,700 compounds, 16% hits. AlphaScreen MITF homodimerization, biotin/His-MITF beads. shares compounds with MITF inh. inhibition, % at 2.6 µM;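 active = inhibition above a cutoff derived from the DMSO control wells, cut at about 28% in these data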;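 note: 0% = MITF dimer wells with DMSO only; inhibitors lower the bead chemiluminescence by keeping MITF from dimerizing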
AS interf DR: counter-screen: compounds optically interfering with AlphaScreen | shares compounds with MITF inh | AlphaScreen optical interference counterscreen, cell-free | IC50, µM | 480 compounds, 6% hits | AID 1259373; call rule not given here
AlphaScreen intf2: AlphaScreen optical interference, counter-screen; shares compounds with MITF inh; LysRS AlphaScreen counterscreen, signal interference, triplicate; 4,700 compounds, 7.6% hits; inhibition, % at 2.6 µM;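 active = inhibition above a cutoff derived from the DMSO control wells, cut at about 30% in these data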
The depositor's hits bear a star; . = not tested or not shown.

SMILES	MITF inh	GPR151 activ	TEAD-YAP inh	FBW7 activator	MITF confirm	AlphaScreen intf2	others
COc1ccccc1OCC(=O)Nc1ccc(S(=O)(=O)NCCc2ccccc2)cc1	16.8	2.2	6.7	-0.1	.	.
C(=C\c1ncc2ccccn12)/c1ccccc1	56.5*	-3.2	-36.2	0.4	-70.1	-11.4
O=C(c1ccc(-c2ccccc2)cc1)N1CCN(Cc2cccnc2)CC1	68.0*	0.8	-10.0	0.2	19.4	14.8
Cc1nn(C(=O)c2ccc3c(c2)OCO3)c(N)c1-c1ccccc1	51.6*	-1.6	-31.9	-0.1	1.7	6.2
COc1ccc(-c2nc(CNS(=O)(=O)c3ccc(OC)cc3)cs2)cc1	-5.8	0.2	-2.4	-0.4	.	.
COc1ccc(C(=O)N2CCN(Cc3cccc(F)c3)CC2)cc1	45.7	-0.7	-11.4	0.1	.	.
O=C(N/N=C/c1cccc(O)c1)c1cnccn1	-1.8	-4.5	-6.1	0.0	.	.
NNc1nc(NN)nc(Nc2cccc3ccccc23)n1	51.5*	-1.4	2.7	-0.2	53.6*	63.4*
COc1ccc(N2CCN(Cc3ccc(C)cc3)C2=O)cc1	-4.4	-0.6	-14.3	0.0	.	.
CN(C)c1cc(N/N=C/c2ccc(-c3ccccc3)o2)nc(N(C)C)n1	-2.7	-0.1	-1.3	0.0	.	.
CC(C)NS(=O)(=O)c1ccc(NC(=O)C(C)Sc2nc3ccccc3s2)cc1 (stereo not given)	-5.1	0.4	2.8	0.1	.	.
O=C(NCCCN1CCOC(c2ccccc2)C1)c1cccc(F)c1 (stereo not given)	-14.8	1.4	1.7	0.0	.	.
COc1cccc(/C=N/Nc2ccc([N+](=O)[O-])cc2)c1O	9.7	-1.7	-48.8	1.1	.	.
Cc1cc(C(=O)Nc2ccc3oc(-c4cc(Cl)ccc4Cl)nc3c2)ccc1[N+](=O)[O-]	9.4	-0.4	-6.3	0.4	.	.
Nc1c(C(=O)NCc2ccccc2)nnn1Cc1cccc(F)c1	24.7	-1.1	3.4	0.6	.	.
COc1ccc2c(c1)[C@@H]1C=CC[C@@H]1[C@H](c1ccc(C(=O)O)cc1)N2	23.8	-1.2	-5.7	0.0	.	.
COc1cc(/C=C(\NC(=O)c2ccccc2)C(=O)Nc2cccc(CO)c2)ccc1OC(C)=O	-7.4	-1.1	3.3	0.7	.	.
Cc1cc(=O)c2cc([N+](=O)[O-])ccc2[nH]1	-1.3	-1.0	6.2	0.0	.	.
O=C(/C=C/c1ccco1)NCCCCNC(=O)/C=C/c1ccco1	56.6*	-0.2	-28.8	-0.1	71.3*	8.2	AS interf DR=>6.48
O=C(c1cccc(Cl)c1)N1CCN(Cc2ccccc2Cl)CC1	57.9*	1.6	-8.6	-0.1	8.5	12.2
CCCCSc1nc2sc3c(c2c(=O)n1CCc1ccccc1)CC(C)(C)OC3	-0.7	1.0	-6.3	-0.1	.	.
CCOCCOC(=O)C1=C(C)NC(=O)NC1c1ccc(F)cc1 (stereo not given)	7.0	2.3	-3.2	-0.5	.	.
COc1cc(Nc2cc(Nc3cccc(N(C)C)c3)ncn2)cc(OC)c1OC	9.2	0.6	39.5*	-0.1	.	.
CC(NC(=O)CNCc1ccccn1)c1ccccc1 (stereo not given)	74.0*	0.1	4.2	-0.7	24.9	100.3*
O=C(O)C1CCN(C2CCN(Cc3ccccc3)CC2)CC1	74.9*	0.1	1.0	-0.1	11.7	7.0
SMILES	MITF inh	GPR151 activ	TEAD-YAP inh	FBW7 activator	MITF confirm	AlphaScreen intf2	others
COc1cccc2cc(-c3cc4cccc(OC)c4oc3=O)c(=O)oc12	4.2	0.5	10.8	0.0	.	.
CCN(CC)c1ccc2c(c1)OC(N)=C(C#N)C2c1cccc(F)c1 (stereo not given)	-13.0	-1.0	68.3*	0.5	.	.
Cc1cc(C)cc(C(=O)O/N=C(\N)c2ccccn2)c1	15.2	-1.5	-44.1	0.1	.	.
O=C(CCN1C(=O)/C(=C/c2ccccc2)SC1=S)N1CCOCC1	6.1	0.4	2.5	0.0	.	.
O=C(O)CN1C(=O)/C(=C\c2cc(Cl)ccc2O)SC1=S	11.0	-0.1	12.4	0.2	.	.
COc1ccc(C)cc1N(CC(=O)Nc1ccc(F)cc1F)S(C)(=O)=O	51.5*	-0.3	-6.5	-0.1	-1.6	13.0
COCCNC(=S)NNC(=O)c1cc(Cl)ccc1OC	63.0*	-1.0	-5.7	0.1	11.9	14.2
O=C(/C=C/c1ccco1)NCCCCCCNC(=O)/C=C/c1ccco1	55.2*	0.5	-27.9	0.3	68.9*	7.3	AS interf DR=>6.48
CC1CN(CCCOc2ccc(Br)cc2Cl)CC(C)O1 (stereo not given)	57.7*	0.4	-5.0	0.2	-2.4	-3.5
O=C1CCCC2=C1C(c1ccc(O)c(Br)c1)C1=C(CCCC1=O)O2	16.7	0.1	44.7*	0.3	.	.
CC(=O)N1N=C(C2CCCCC2)OC12CCCC2	7.9	-0.2	-3.0	0.2	.	.
COc1cc(CN2CCN(S(=O)(=O)c3ccc(C)cc3)CC2)cc(OC)c1OC	51.8*	-1.1	6.9	0.8	-0.6	11.9
CNc1c(N)c(=O)oc2ccccc12	9.3	-0.2	-27.3	0.2	.	.
Cc1cc(=O)[nH]c(NCCc2ccccc2)n1	6.4	0.3	8.0	-0.2	.	.
O=S1(=O)CCC(N2COc3c(cc(Cl)c4cccnc34)C2)C1 (stereo not given)	54.8*	-0.1	14.4	-0.7	39.4*	91.2*
CCOc1cc(CN2CCN(Cc3cc(OC)c(OC)c(OC)c3)CC2)ccc1OC	71.4*	1.6	-8.4	-0.1	-16.6	0.0
CCOc1ccccc1NC(=O)c1nnn(CC(=O)Nc2ccc(C)c(C)c2)c1N	-4.1	4.1	0.9	-0.1	.	.
COc1ccc(-c2cc(-c3ccccc3)nc(SCC(=O)c3ccc(C)cc3C)c2C#N)cc1	5.9	-0.2	-7.4	0.1	.	.
CC(NS(=O)(=O)c1cc(Cl)ccc1Cl)C(=O)NC1CCCCC1 (stereo not given)	57.5*	-0.6	2.4	0.5	-4.1	1.0
CCOC(=O)C1CCCN(Cc2ccc(OC)cc2)C1 (stereo not given)	51.5*	0.2	6.8	0.1	-5.3	-0.1
Cc1nc(C)n(-c2ccc(Nc3nccc(-c4cc(F)cc(-c5cn[nH]c5)c4)n3)cc2)n1	6.6	0.6	-3.6	-0.2	.	.
COc1ccc(/C(N)=N/OC(=O)COc2ccc(Cl)cc2Br)cc1	0.2	-0.2	11.5	0.0	.	.
Cc1nnc(SCC(=O)NCc2ccco2)c2c1cnn2-c1ccc(F)cc1	1.3	0.3	1.0	-0.2	.	.
CC(C)(C)c1ccc(C(=O)Nc2ccc(NC(=O)c3cc(I)ccc3Cl)cc2)cc1	14.7	0.3	4.7	0.7	.	.
CC1CCCCC1NCc1ccc([N+](=O)[O-])cc1 (stereo not given)	75.3*	0.4	7.4	0.3	-9.0	-3.7
CN(Cc1ccccc1)c1cc(-c2ccccn2)nc(-c2ccccn2)n1	79.1*	3.3	40.1*	-1.0	37.2*	81.3*

High-throughput results from PubChem.
